Pf Dd2 inh: Plasmodium falciparum Dd2 growth inhibition. 4.3% of 120,000 active. AID 1347417. P. falciparum Dd2 growth, SYBR Green, 72 h. Potency, µM (highest dose often 28.9 µM), usual class: inhibitors; active = well fitted inhibition curve with a large enough effect; note: nearly all actives have a fitted effect of over 65% in size
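Readout: SYBR Green fluorescence, 485 nm excitation, 535 nm emission, after ~16 h lysis at 37C. Before that, Dd2-infected red cells (2.5% hematocrit) grew 72 h with compound, 29 uM top final concentration.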
A number is an active result; 0 = inactive; [ ] = another dose, or the depositor's remark. The full list was thinned out, with hits kept by preference.

SMILES	Pf Dd2 inh
CC(=O)c1ccc(C(=O)N(Cc2cccnc2)c2nc3c(Cl)cccc3s2)cc1	0
Cc1cccc(CN2C[C@]34C=C[C@H](O3)C(C(=O)N3CCc5ncccc5C3)C4C2=O)c1 (some centres not stated)	0
COCCNC[C@@H]1C=C(C)[C@H](Cc2nnc(-c3ccc(N(C)C)cc3)o2)C[C@H]1C(C)C	3.55µM
Cc1cccc(NC(=O)CSc2ncc3c(n2)-c2cc(Cl)ccc2N(C)S3(=O)=O)c1C	0
O=C(NC[C@H]1OC[C@@H](NC2CCOCC2)[C@@H]1O)C1CC1	0
CCN1c2cc(C(=O)Nc3ccc(Cl)c(C)c3)ccc2C(=O)N2CCCCCC21 (configuration not stated)	6.3µM
COc1ccc(-c2noc(N3CCC(C(=O)Nc4ccc(F)cc4Cl)CC3)n2)cc1	0
Cc1cc(C)cc(NC(=O)Cn2nc3n(c2=O)CCCCC3)c1	0
CCOCCn1nc(C)cc1-c1nc(-c2ccc(C)nn2)no1	0
CC(C)c1ccc(C(=O)NCc2ccnc3[nH]ccc23)cc1	0
Cc1cnc(CCNC(=O)c2ccnn2C)n1CC1CC1	0
Cc1cccc(CNC(=O)c2ccc(Cn3c(SCc4cccc(F)c4)nc4cccnc43)cc2)c1	0
O=C(NC[C@H]1OC[C@@H](NCc2cccs2)[C@@H]1O)c1cccs1	0
CC1=C[C@@H](CN)[C@H](C(C)C)C[C@H]1Cc1nc2ccccc2[nH]1	0
Cc1ccc(CNC(=O)Cn2c(-c3cccs3)cc3cc(Cl)ccc32)cc1	0
O=C(NCCc1ccncc1)C1CN(C(=O)c2ccc(F)c(F)c2)CC12CCOCC2 (configuration not stated)	0
COc1ccc(C(=O)NC(C(=O)NCC(C)C)C2CCN(C(=O)c3cccc(F)c3)CC2)cc1 (configuration not stated)	0
COCCN1C(=O)c2ccccc2C(C(=O)NCc2ccccc2)C12CCCC2 (configuration not stated)	0
Cc1ccc(NC(=O)c2c(NC(=O)C(F)(F)F)sc3c2CCCCC3)cc1	3.98µM
O=C(Nc1ccc(Oc2ccccc2)cc1)O[C@@H]1CO[C@H]2[C@@H]1OC[C@@H]2NC(=S)Nc1cccc2ccccc12	13µM
COc1ccc(C(=O)N2CCC(c3nn(-c4ccc(Cl)cc4)c(=O)[nH]3)CC2)cc1	0
CC(C)CCC(=O)N1CCC2(CC1)CC(O)CCO2 (configuration not stated)	0
Nc1ncc(-c2ccc(-c3cc(NC4CCCC4)nc4[nH]ccc34)cc2)[nH]1	8.91µM
COC(=O)CNC(=O)c1nc(-c2ccccc2OC)c2cnccn12	0
O=C(N[C@@H]1CCOC[C@H]1OCCO)c1cccc(-c2ccco2)c1	0
SMILES	Pf Dd2 inh
O=C1COCCN1c1cc(-c2ccccc2Oc2ccccc2)cn2cncc12	0
CNC(=O)[C@@H]1CN(C(=O)Cc2ccc(Br)cc2)C[C@H]1CO	0
COc1cccc(C(=O)N2CCC(N3C[C@H](O)C[C@H]3C(=O)N3CC=C(c4ccccc4)CC3)CC2)c1	0.89µM
O=C(c1cn2cc(-c3cccs3)n(CC3CC3)c(=O)c2n1)N1CCCC1	0
CCOC(=O)c1ccc(NC(=O)c2cn(-c3ccccc3)nc2-c2ccc(Br)cc2)cc1	0
CCC(=O)NCC1Cn2cccc2C(=O)N1Cc1ccccc1 (configuration not stated)	0
CC(=O)NCCC(=O)N1Cc2ccccc2CC2(CCN(CC3CCNC3)C2)C1 (configuration not stated)	0
O=C(O)C[C@@H]1CCN(C(=O)COc2ccccc2)C[C@@H]1CCN1CCN(c2ccccc2)CC1	0
Cc1ccccc1NC(=O)c1ccc2nc(Cc3ccccc3)oc2c1	0
COc1ccc([C@H]2C[C@@H](O)[C@@H](O)[C@@H]2NCc2cccc(C(F)(F)F)c2)cc1	8.9µM
Cc1ccc2c(c1)N1C(=O)OC[C@@H]1CCN(C(=O)COCc1ccccc1)C2	0
CCC(=O)Nc1ccc(C2(C(=O)N3CCCCCC3)CCC2)cc1	0
Cc1ncc(CO)c2c1Oc1nc(-c3ccc(F)cc3)nc(SCc3ccc(F)cc3Cl)c1C2	0[0.594 µM]
O=C(C[C@@H]1C[C@H]2O[C@H](CNC3CCC3)[C@@H](O)[C@H]2O1)N1CCC(F)(F)C1	0
CC(C)CC(=O)N[C@H](C)c1c(-c2ccc(F)cc2)noc1C(=O)O	0
COc1ccc(CNC(=O)CC2CCCCN(Cc3ccccc3)C2=O)cc1 (configuration not stated)	0
CC(=O)N1C[C@@H](CN(C)C)[C@H](NS(=O)(=O)c2cccc(C#N)c2)C1	0
CC(=O)N1CCN(C(=O)c2cc3ccccc3[nH]c2=O)CC(O)C1 (configuration not stated)	0
Cc1ccc2c(c1)N(C(=O)Cn1ccn3nc(-c4ccc(F)cc4)c(CO)c3c1=O)CCO2	0
Cc1cnc(C(=O)N[C@@H]2CCC[C@@H]2C(=O)NCc2ccc(F)cc2)cn1	0
CNC(=O)CCn1ncc2cc(OC3CCc4cccc(-c5ccccc5)c43)ccc21 (configuration not stated)	2.8µM
Cc1ccccc1OCC1CN(CC(C)C)C(=O)c2c(ccnc2-c2ccc(OCC(=O)O)cc2)O1 (configuration not stated)	0
CN1C(=O)c2cccn2CC1C(=O)NCc1cc(F)ccc1F (configuration not stated)	0
Cc1cnc(C2CCC2)n1CC1CCN(C(=O)C(C)c2ccccc2)CC1 (configuration not stated)	8.9µM
COc1ccc(CC(=O)N2CCc3cc(OC)c(OC)cc3C2COc2ccc(F)cc2)cc1OC (configuration not stated)	11µM
SMILES	Pf Dd2 inh
CCCc1nn(-c2cccc(C)c2)c(=O)n1CC(=O)NCC1(O)CCCCC1	0
O=C(CC(F)(F)F)N1CCC(c2noc(-c3ccccc3)n2)C1 (configuration not stated)	0[5.79 µM]
CCNC(=O)[C@@H]1C[C@H](NC(=O)c2ccc(OC)o2)CN1Cc1nc(C)no1	0
O=C(NC1CC1)[C@@H]1CN(Cc2ccncc2F)C[C@H]1CO	0
Cn1c(CN2CCOC[C@H]2c2ncc(-c3ccc(Cl)cc3)[nH]2)nc2ccccc21	10µM
O=Cc1ccc(-c2cncc(C(=O)O)c2)cc1	0
COCCN(Cc1cnn(-c2ccccc2C)c1)CC1CC1	7.1µM
COc1cccc(-n2c(-c3ccccc3F)nc3c(cnn3-c3ccc(C)cc3)c2=O)c1	8.9µM
O=C(Nc1ccccc1)N1CCC(Oc2ncccc2C(=O)N2CCCCC2)C1 (configuration not stated)	0
COc1ccc(-n2nc(C(=O)N3CCCCC3C)c3c4ccccc4n(C)c3c2=O)cc1Cl (configuration not stated)	0
COc1ccc(S(=O)(=O)NCC2CCCN(Cc3ccc(-c4ccco4)cc3)C2)cc1 (configuration not stated)	0
CC(=O)NC[C@H]1OC[C@@H](NC2CCC2)[C@@H]1O	0
CC(C)CCN1CCCC2(C1)C(=NC1CCCCC1)NC(=O)N2c1cc(F)cc(F)c1 (configuration not stated)	4µM
c1cc(-c2nc(CC3CCCNC3)no2)ccn1 (configuration not stated)	0

Compound activity from PubChem BioAssay.
